Holding throughout (assay): NCI-60 one-dose screen, 48 h (100 = growth as untreated, 0 = no growth, -100 = all killed)
What all share (conditions): 10 µM unless noted

Test [1] concerns NCI-H23 lung.
In test [2] the test system is NCI-H226 lung.
Test [3] has as its system HOP-62 NSCLC.
Test [4] relates to NCI-H460 lung.
Test [5] relates to HOP-92 NSCLC.
The subject of test [6] is NCI-H522 lung.
For test [7], the system named is A549/ATCC NSCLC.
Test [8] concerns 786-0 renal.
The test system of test [9] is COLO 205 colon.
The subject of test [10] is NCI-H322M lung.

This is part of a sample that, as a whole, favours compounds with a hit. Of some 83,000 tested, about 20% had one in any assay.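 Percent growth is the endpoint: 0 to 100 indicates growth inhibition (40 means 60% inhibition), 0 means no net growth, and negative values indicate cell death.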 Values without a mark were called inactive. Calls of active or inactive are those of the source. Rule for the calls: active = growth percent below 10; inactive = the rest.

With `O=c1ccn2nc3ccccc3c2[nH]1`, the growth in [1] was 94.6%; in test [2], 91.3%; in test [3], 88.4%; in test [4], 109%; in test [5], 71.2%; in [6] it was 91.9%. For the same compound, the growth is 116% in test [7], 99.2% in test [8] and 124% in test [9].
`COc1ccc(NC(=O)CSc2nnc(-c3cc(-c4ccc(S(N)(=O)=O)cc4)nc4ccccc34)n2-c2ccccc2)cc1`: the growth was 102% in test [1]; 77.5% in test [2]; 85.7% in test [3]; 91% in [4]; 62.2% in [5]; 78% in test [6]. In addition, the growth in test [7] is 90.9%; in [8] it was 88.4%; in test [9], 95.5%.
For the compound `O=C(Nc1ccc(Nc2ccncc2)cc1)c1ccc(C(=O)Nc2ccc(Nc3ccncc3)cc2)cc1`, the growth in test [1] was 59.2%; in test [10] it was 71.9%; in [3] it was 82.1%; in [4] it was 88.2%; in test [5], 28.9%; in test [6], 47.4%. The growth was 69.5% in [7], 84.5% in test [8] and 27.7% in test [9].
As to `CCOC(=O)/C=C/c1cc2cc(-c3csc4ccccc34)ccc2[nH]1`, the growth in test [1] was 60.6%; in test [2] it was 103%; in test [3] it was 76.7%; in test [4], 83.8%; in test [5], 99.7%; in test [6], 40%. For the same compound, the growth is 55.5% in [7], 82.4% in test [8] and 93.4% in test [9].
`Cc1ccc(/C=C2\C(=O)N(C)c3ccc(S(=O)(=O)Nc4ccc(C(C)(C)C)cc4)cc32)s1`: the growth in test [1] is 64.1%; in [2], 86%; in [3], 31.8%; in test [4] it was 32.1%; in [5], 60%; in test [6] it was 43.4%. Also, the growth is 33.1% in test [7], 40.1% in test [8] and 70.9% in [9].
Consider `COc1ccc(-c2nc(SCC(=O)Nc3nc(-c4ccccc4)cs3)[nH]c(=O)c2C#N)cc1`, for which the growth in [1] was 88.3%; in test [2], 85%; in test [3] it was 82.4%; in [4] it was 114%; in test [5], 81.5%; in test [6] it was 84%. Moreover, the figures for the growth in test [7], in [8] and in test [9] were 104%, 100% and 112%, respectively.
Turning to `CC(=O)[C@@H]1CC[C@]2(COS(=O)(=O)c3ccc(C)cc3)CC[C@]3(C)[C@H](CC[C@@H]4[C@@]5(C)CCCNC(C)(C)[C@@H]5CC[C@]43C)[C@@H]12`, the growth is 78.6% in test [1]; 86% in test [2]; 87.1% in test [3]; 41.8% in test [4]; 57.6% in [5]; 89.8% in [6]. Also, the growth is 70.5% in test [7], 89.5% in test [8] and -62.4% (active) in test [9].
Consider `C[C@@H]1N=C(c2ccc3ccccc3n2)Nc2nc3ccccn3c2C1=O`, for which the growth in [1] was 86.3%; in [2] it was 94.4%; in test [3] it was 75.1%; in [4] it was 97.2%; in [5], 97.2%; in [6] it was 102%. In addition, the figures for the growth in [7], in [8] and in [9] were 105%, 98.3% and 113%, respectively.
`CC/C=C\C[C@H](O)C/C=C1/C(=O)C=C[C@@H]1C/C=C\CCCCO`: the growth in test [1] was 60.9%; in test [2], -23.9% (active); in test [3], 6.06% (active); in test [4], 0.172% (active); in test [5] it was 48.8%; in test [6], -40.2% (active). In addition, the growth is 5.55% (active) in test [7], -49.6% (active) in test [8] and -34.3% (active) in [9].
For `Cc1nc2ccccc2n1CC1NC(=O)NC1=O` (stereo not given), the growth in test [1] was 102%; in test [2], 98.4%; in test [3], 93.3%; in [4], 107%; in test [5], 115%; in test [6], 94.9%. The results for the growth in test [7], in test [8] and in test [9] were 98.3%, 101% and 108%, respectively.
Turning to `NNC(=O)c1nc(N)n(-c2ccc(S(N)(=O)=O)cc2)n1`, the growth in test [1] was 97.2%; in [2] it was 98.7%; in [3], 90.6%; in test [4] it was 105%; in test [6], 80.3%; in [7], 97.1%. Also, the growth in test [8] is 95.7%; in [9], 103%.
Turning to `CC(=O)OC1CCC2(C)C(=CC3C4CCC(=O)C4(C)CCC32)C1` (stereo not given), the growth in test [1] was 102%; in test [2], 107%; in [3], 111%; in [4], 108%; in test [5] it was 101%; in test [6], 96.9%. In addition, the growth was 101% in test [7], 102% in test [8] and 94% in test [9].
As for `COc1cccc(-c2nn(-c3ccccc3)cc2-c2ccnc(NCCNC(=O)Nc3cccc(C(F)(F)F)c3)c2)c1`, the growth is 35.8% in test [1]; 61% in test [2]; 9.97% (active) in test [3]; 7.98% (active) in test [4]; 0.983% (active) in [5]; -17.9% (active) in test [6]. The values for the growth in test [7], in test [8] and in [9] were 7.06% (active), 22.7% and -13.3% (active), respectively.
As for `O=C1Nc2ccccc2/C1=C/c1cn(C(=O)c2ccc(Cl)cc2)c2ccccc12`, the growth is 90.8% in test [1]; 92.3% in test [2]; 111% in test [3]; 107% in test [4]; 99.3% in [5]; 85.6% in test [6]. For the same compound, the growth was 101% in test [7], 111% in test [8] and 58.2% in [9].

The record behind these values is PubChem BioAssay (NCI).
